This passage reports inhibition results from PubChem BioAssay AID1063 (University of Pittsburgh Molecular Library Screening Center, 2008).

The campaign covered roughly 200,000 compounds. About 18,000 (9%) were called active. The entries come from a sample that favours actives as a whole. A number with no mark means an inactive call. Cut-off read from the data, not from the text of the source: active = inhibition above about 50%; inactive = the rest.

The experiment can be described thus: Leishmania major promastigote growth inhibition, primary screen (AID 1063).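 Note: promastigotes grown with compound for 44 hours at 28 °C.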 The settings on record: Leishmania major promastigotes, resazurin fluorescence viability; at 10 µM; stronger effect = higher value. For orientation: Resazurin is reduced to fluorescent resorufin, in cell work by metabolically active cells.
On to `Cc1ccc(NC(=O)CN2CCCCC2)c2c1CC(C)(C)O2`, for which the inhibition was 3.82%. The figure for `Cc1c(C=O)n(C)n(-c2ccccc2)c1=O` is 0.34%. The figure for `CCN(CC)S(=O)(=O)c1ccc(OC(C)C)c(N)c1` is -4.13%. With `N#Cc1c(NC(=O)C2CCCO2)sc2c1CCCCC2` (centres undefined) the figure was 0.81%; with `O=C(CC1C(=O)NCCN1Cc1ccc(-c2ccccc2)cc1)NCC1CCOCC1` (centres undefined), 2.89%. In the case of `CN1CCN(S(=O)(=O)c2cccc(C(=O)N3CCc4ccccc43)c2)CC1`, the inhibition was 7%. With `CCOC(=O)C(=CNc1cccc(C)n1)C(=O)OCC` the figure was -3.94%. Consider `COc1ccc(Oc2c(Cl)cnn(-c3ccccc3)c2=O)cc1`, for which the inhibition was 59.1% (active). Turning to `COc1ccc(OC)c(-n2c(=S)[nH]c3cc(C(=O)N4CCCCC4)ccc3c2=O)c1`, the inhibition was -7.75%. Consider `Cc1ccc(NC(=O)Cn2c(=O)n(CCC(=O)NC3CCN(Cc4ccccc4)CC3)c(=O)c3ccccc32)cc1`, for which the inhibition was 0.09%. The figure for `COc1ccc2c(c1)cc1n2CCN=C1NN` is 84.1% (active). The figure for `Oc1ccccc1/C=N/n1c(-c2cccs2)n[nH]c1=S` is -8.08%. On to `CC(=O)Cc1nsc(NC(=O)c2ccc(Cl)cc2Cl)n1`, for which the inhibition is -1.22%. In the case of `CCC(=O)Nc1c(S(=O)(=O)c2ccccc2)c2nc3ccccc3nc2n1Cc1ccccc1`, the inhibition was 32.2%. The figure for `CCC(C)N(C)C1CCN(C(=S)Nc2ccc(OC)cc2)CC1` (centres undefined) is 34.2%; for `COc1cccc(/C=N/Nc2ncc(C(F)(F)F)cc2Cl)c1O` it is 28.2%.

On to `CCn1c(SCC(=O)N(C)C2CCS(=O)(=O)C2)nnc1-c1cccs1` (centres undefined), for which the inhibition was -1.56%. `O=C1NCC(=O)N(Cc2ccccc2)/C1=C/c1ccccc1`: the inhibition is -0.36%.

As for `CCOc1ccc2nc(Cl)c(C3CC(c4ccccc4)=NN3C(=O)c3cccs3)cc2c1` (centres undefined), the inhibition was 66.5% (active). Regarding `N=c1c2c3c(sc2ncn1CCCN1CCOCC1)CCCCC3`, the inhibition was 90.5% (active). On to `COCCNC(=O)CCCn1c(=O)c2ccccc2n(Cc2cccc([N+](=O)[O-])c2)c1=O`, for which the inhibition was 4.7%. For the compound `CCOC(=O)C(C)n1nc(-c2ccccc2)c2ccccc2c1=O` (centres undefined), the inhibition is 12.5%. `O=C(OCc1ccc([N+](=O)[O-])cc1)c1ccccn1`: the inhibition is -0.28%. As to `O=C(CSc1ncn[nH]1)NCc1ccc2c(c1)OCO2`, the inhibition was -2.48%.

As for `Cn1cc(CN2CCCCC2c2ccccn2)c(-c2ccc3c(c2)OCCO3)n1` (centres undefined), the inhibition is -2.73%. As to `C/C(=N\N=C(N)N)c1ccc(Cl)cc1`, the inhibition is 98.8% (active). With `COc1ccccc1NC(=O)C[n+]1ccccc1` the figure was -3.72%; with `CC1(C)CC(=O)C(C2c3ccccc3S(=O)(=O)c3ccccc32)C(=O)C1`, -3.12%; with `O=C(NC1CC1)C1CCCN(C(=O)NC2CCCCC2)C1` (centres undefined), 1.82%.

Turning to `CCCn1c(NC(=O)C23CC4CC(CC(O)(C4)C2)C3)nc2ccccc21`, the inhibition is -1.31%.

Turning to `O=C(C(Cc1ccccc1)n1cccc1)N1CCN(C2CCCCC2)CC1` (centres undefined), the inhibition is 83% (active). With `CC1CN(S(=O)(=O)c2ccc(C(=O)Nc3sccc3C(N)=O)cc2)CC(C)O1` (centres undefined), the inhibition is 6.76%. The figure for `COC(=O)c1cc2c(ccn2C)n1C` is -2.26%. With `Cc1ccc(N2C(=O)C(CC(=O)Nc3cccc(F)c3)N(CCc3ccncc3)C2=O)cc1` (centres undefined), the inhibition was 1.18%. On to `O=[N+]([O-])c1ccccc1/C=N/n1c(COc2ccccc2)n[nH]c1=S`, for which the inhibition was -4.75%. With `COc1ccc(NC(=O)c2cccc(NC(=O)c3ccco3)c2)c(OC)c1` the figure was 99.3% (active); with `Cc1ccc(C(=O)NC(=S)NCc2cccnc2)cc1`, 2.7%; with `Cc1ccc2c(Cl)c(C(=O)Nc3nn[nH]n3)sc2c1`, 12.8%.

`Cc1nnsc1C(=O)N/N=C/c1cccc(C(F)(F)F)c1`: the inhibition is 12.3%. As to `O=C1/C(=C\c2ccccc2Cl)SC(=S)N1CCC(=O)N1CCCc2ccccc21`, the inhibition is 97.9% (active).

With `O=C(COC(=O)c1ccc(F)cc1)Nc1nc2ccc([N+](=O)[O-])cc2s1`, the inhibition is -3.1%. For the compound `CCCc1[nH]nc2c1C(C1CC=CCC1)C(C#N)=C(N)O2` (centres undefined), the inhibition was 66.6% (active). As to `CN(c1ccccc1)S(=O)(=O)c1cc(C(=O)OCC(=O)N2CCN(C(=O)c3ccco3)CC2)ccc1Cl`, the inhibition is -3.3%. Consider `Cc1ccc(C(=O)/C=C/c2c(C)nn(-c3ccccc3)c2Cl)cc1`, for which the inhibition was 73.7% (active).

Consider `O=C(C1CCN(S(=O)(=O)c2cnc[nH]2)CC1)N1CCN(Cc2ccc3c(c2)OCO3)CC1`, for which the inhibition was -5.72%. As to `N#CC1=C(N)OC2=C(C(=O)CCC2)C1C1CC=CCC1` (centres undefined), the inhibition is 4.1%. For the compound `CCC(=O)Nc1ccc(Nc2nc(Cl)nc(Nc3ccc(NC(=O)CC)cc3)n2)cc1`, the inhibition was -6.56%. Consider `O=C(Nc1ccccc1)Nc1nc2ccccc2s1`, for which the inhibition was -0.32%. On to `CCN1CC(CN(C)Cc2nc(-c3ccc(Cl)cc3)no2)CC1=O` (centres undefined), for which the inhibition was -8.19%. The figure for `O=C(N/N=C/c1ccc(OCC2COCCO2)cc1)c1ccc(Br)cc1` (centres undefined) is 40.5%; for `COC(=O)c1onc(-c2c(OC)cc(OC)cc2OC)c1C(=O)OC` it is -8.2%; for `Cc1ccc(Nc2cc(C)nc3c(C)ccc([N+](=O)[O-])c23)cc1` it is 87.2% (active). In the case of `CN1CCN(C(=O)CCc2ncc(C(F)(F)F)cc2Cl)CC1`, the inhibition was -6.47%. The figure for `Cc1cc(C)nc(Nc2ncn[nH]2)n1` is -7.12%; for `COc1ccc(/C=C2\SC(=S)N(CC(=O)NNC(=O)c3ccncc3)C2=O)cc1` it is -5.15%; for `CC(OC(=O)CCc1nc(=O)c2ccccc2n1C)C(=O)NCc1ccc2c(c1)OCO2` (centres undefined) it is -3.8%. For `C/C(=N\Nc1nc(Nc2ccccc2)nc(N2CCOCC2)n1)c1cccs1`, the inhibition was 5.71%. With `COC(=O)c1cc2n(n1)CCCNC2=O`, the inhibition was -4.96%. On to `COc1ccc(CCNS(=O)(=O)c2ccc(F)cc2)cc1OC`, for which the inhibition was -4.28%.

One may read the inhibition as the change of the read-out against control, counted positive when it falls.
